Rows were chosen to be rich in hits. Some 2.7% of all compounds tested hit in one or more screens of this group.
pPAFAH inh – inhibitors of human plasma PAF acetylhydrolase (pPAFAH); inhibition, % at 3.39 µM; 330,000 compounds, 1.5% hits; recombinant pPAFAH, FP-rhodamine probe fluorescence polarization;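 active = inhibition above the mean inhibition across the screen plus 3 SD, cut at about 25% in these data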;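 also: inhibitors block binding of the rhodamine activity-based probe so polarization drops; 0% = enzyme with DMSO and 100% = wells lacking pPAFAH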
PAFAH2 FP inh – PAFAH2 (human) inhibition | inhibition, % at 3.39 µM | 340,000 compounds, 0.99% hits | recombinant PAFAH2, FP-rhodamine activity probe, fluorescence polarization | AID 492956 | Q99487;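 active = inhibition above the mean over all tested compounds plus 3 SD, cut at about 30% in these data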;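 also: inhibitors block probe labeling of enzyme so polarization drops; 0% = enzyme with DMSO and 100% = wells lacking PAFAH2 protein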
PAFAH1B2 inh – inhibitors of human PAFAH1B2. P68402. recombinant PAFAH1B2, FP-rhodamine activity probe, fluorescence polarization. inhibition, % at 3.39 µM. 340,000 compounds, 1.2% hits. AID 492953;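 active = inhibition above the mean of all tested compounds plus 3 SD, cut at about 24% in these data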;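 also: 0% = enzyme with DMSO and 100% = wells lacking PAFAH1B2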
Target sequence (P68402 whole entry, looked up): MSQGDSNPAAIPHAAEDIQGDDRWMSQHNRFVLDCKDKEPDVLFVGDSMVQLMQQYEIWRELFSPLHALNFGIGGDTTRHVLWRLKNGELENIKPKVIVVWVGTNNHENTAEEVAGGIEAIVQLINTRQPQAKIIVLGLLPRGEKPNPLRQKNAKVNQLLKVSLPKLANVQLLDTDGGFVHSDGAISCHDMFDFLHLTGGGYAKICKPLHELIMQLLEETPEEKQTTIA
TCR-CD3 inh – human TCR-CD3 binding inhibition; TAMRA-labeled TCR probe fluorescence, biochemical; inhibition, % at 9.4 µM; 360,000 compounds, 0.37% hits; AID 651800; in the data active = inhibition above about 19%;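 also: recombinant mutant TCR 2C K166C tagged with TAMRA read by polarization; 0% = receptor in buffer alone and 100% = receptor with positive control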
PAFAH1B3 FP inh – inhibitors of human PAFAH1B3 | Q15102 | recombinant PAFAH1B3, FP-rhodamine probe, fluorescence polarization | inhibition, % at 3.39 µM | 340,000 compounds, 0.28% hits | AID 492972;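 active = inhibition above the screen-wide average of all tested compounds plus 3 SD, cut at about 25% in these data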;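 also: 0% = enzyme with DMSO only and 100% = wells lacking PAFAH1B3 protein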
Target sequence (Q15102 whole entry, looked up): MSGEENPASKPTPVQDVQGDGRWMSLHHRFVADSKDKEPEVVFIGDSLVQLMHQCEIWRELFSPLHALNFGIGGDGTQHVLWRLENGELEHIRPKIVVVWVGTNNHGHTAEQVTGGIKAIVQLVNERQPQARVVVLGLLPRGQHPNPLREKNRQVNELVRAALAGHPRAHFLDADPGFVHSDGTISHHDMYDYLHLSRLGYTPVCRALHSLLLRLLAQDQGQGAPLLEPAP
An asterisk follows results filed as active; / = no result given.

SMILES | pPAFAH inh | PAFAH2 FP inh | PAFAH1B2 inh | TCR-CD3 inh | PAFAH1B3 FP inh
Cc1ccc(S(=O)(=O)c2cc(Nc3ccccc3)ccc2O)cc1 | 18.8 | 17.6 | 4.0 | 1.8 | -1.0
Nc1[nH]nc2ncc3cc4ccccc4nc3c12 | 30.4* | 0.7 | 1.4 | 4.8 | 1.3
Cc1[nH]nc2c1C1(CCN(C(=O)OCc3ccccc3)CC1)C(C#N)=C(N)O2 | -0.3 | 6.9 | 2.3 | 4.1 | 1.8
O=C1SC(SCc2ccccc2)=N/C1=C\c1ccco1 | 32.5* | 20.4 | 6.7 | 8.9 | -5.3
Cc1nc2ncnn2c(C)c1C/C=C/c1ccccc1 | -0.1 | 5.4 | -0.3 | -0.1 | 10.2
CCOC(=O)CCCCC(=O)c1[nH]c(=O)[nH]c1CSc1nc2ccccc2[nH]1 | 4.2 | 27.1 | 25.1* | -0.4 | 24.3
OC(c1ccccc1)(c1nc(-c2ccc(F)c(Cl)c2)cs1)C(F)(F)F (stereo not given) | / | / | / | 2.5 | /
COc1cc(/C=N\NC(=O)c2ccc(Cn3cc(Br)c([N+](=O)[O-])n3)o2)cc(OC)c1O | 27.4* | -1.7 | 1.4 | 4.2 | -0.5
COc1ccc(C=Nc2cccnc2N)cc1 | 27.1* | 3.7 | -2.3 | / | 7.3
Cc1ccc(C(=O)CCC(=O)OCC(=O)N2c3ccccc3NC(=O)C2(C)C)cc1 | / | 2.0 | 1.1 | -2.6 | -1.9
COc1cc(/C=C2\SC(N3CCC(C)CC3)=NC2=O)ccc1O | 5.5 | 12.1 | 6.1 | -6.1 | 6.3
Cc1nn(Cc2ccccc2)c(Cl)c1/C=C/C(=O)OC(C)C(=O)N1CCCC1 (stereo not given) | 4.3 | 10.5 | 7.5 | -0.6 | 2.4
CC(=O)Nc1ccc(NC(=O)C(C)OC(=O)C2(c3ccc(F)cc3)CCCC2)cc1 (stereo not given) | 5.6 | -1.8 | 40.7* | 1.1 | 19.2
O=C1C=C(c2cccc(CO)c2)C[C@@H](c2ccc3c(c2)OCO3)C1 | -0.2 | -3.8 | -5.1 | -2.4 | 5.6
CCN1C(=O)c2cccc3c(S(=O)(=O)Nc4ccncc4)ccc1c23 | 4.2 | 6.8 | 3.8 | / | 2.7
COc1cc(/C=N\n2cnnc2)ccc1OCC(=O)Nc1ccc(C)cc1 | -5.4 | -7.1 | -0.8 | -2.8 | -1.3
CCC1(CC)NC(=O)N(CC(=O)OCc2nc3cc(C(=O)OC)ccc3c(=O)[nH]2)C1=O | 3.9 | 1.1 | -0.8 | -0.2 | 6.2
CC(C)(C)OC(=O)N1CCC(C(=O)Nc2ccc(C(=O)NC3CC3)cc2)CC1 | / | 8.0 | 8.7 | 0.8 | 8.0
COc1cc(/C=C2\CCCc3c2nc2ccccc2c3C(=O)O)cc([N+](=O)[O-])c1O | 32.3* | 24.9 | 1.5 | -2.2 | 16.3
c1ccc(Nc2nc(NCC3CCCO3)c3ccccc3n2)cc1 (stereo not given) | 6.5 | -1.2 | 5.3 | 2.3 | 3.1
COc1ccc(CCC(=O)Nc2ccc(Cn3ccnc3)cc2)cc1 | -0.8 | -0.7 | -4.5 | 2.5 | 15.3
O=C1N/C(=N/NC(=O)c2cccc3ccccc23)S/C1=C\c1ccccc1OCc1ccccc1 | / | 10.0 | 14.4 | -3.5 | 26.4*
CN(CCS(=O)(=O)c1ccc(Cl)cc1)Cc1cccnc1 | -1.2 | 7.4 | 7.4 | 0.1 | 1.5
COc1ccc(C2=NN(c3ccc(C(=O)O)cc3)C(c3ccc(OC)c(OC)c3)C2)cc1 (stereo not given) | 26.9* | 14.3 | 7.6 | 3.4 | 17.9
N#Cc1c(NC(=O)Cn2c(=O)oc3ccccc32)oc(-c2ccccc2)c1-c1ccccc1 | 22.3 | 15.1 | 40.2* | 8.7 | -8.2
SMILES | pPAFAH inh | PAFAH2 FP inh | PAFAH1B2 inh | TCR-CD3 inh | PAFAH1B3 FP inh
COC(=O)[C@]12C[C@H](CC(=O)NCCC(C)C)C(=O)N(Cc3ccccc3)C1=C[C@H](C1CCCC1)O[C@@H]2C | / | / | / | -1.7 | /
COC(=O)c1cc(NC(=O)c2cccc(C(F)(F)F)c2)c(=O)oc1C/C=N/OCc1cccc(Cl)c1Cl | 27.2* | -19.3 | -2.3 | 0.5 | -3.4
NC(=O)CSc1nnc(NC(=O)C23CC4CC(CC(C4)C2)C3)s1 | 8.5 | 8.2 | 27.9* | / | 3.4
CCc1nnc(NC(=O)C23CC4CC(CC(C4)C2)C3)s1 | 4.9 | 8.6 | 29.5* | -0.4 | 6.0
COc1ccc(NC(=O)C2CCC2)cc1S(=O)(=O)N1CCOCC1 | -6.0 | -1.8 | -1.7 | 0.8 | 0.8
Oc1c(Cl)cc(Cl)cc1/C=N/c1nc(-c2ccc(Cl)cc2)cs1 | 14.7 | 8.2 | 48.4* | / | 4.4
O=c1oc(/C=C/c2ccc([N+](=O)[O-])s2)nc2ccccc12 | 5.5 | 19.0 | 6.5 | / | -1.8
CCOc1ccc(CCNC(=O)Cc2ccc(NC3=NC4CS(=O)(=O)CC4S3)cc2)cc1 (stereo not given) | -4.6 | -7.6 | 2.5 | 4.6 | -6.0
O=C1c2ccccc2C(=O)c2c([N+](=O)[O-])ccc(O)c21 | 26.9* | 39.9* | 43.3* | -6.9 | 63.5*
CCOC(=O)CN1C(=O)S/C(=C/c2ccco2)C1=O | 3.5 | 5.4 | 6.0 | 5.7 | 3.8

Assay outcomes (PubChem)
